Molecules are shown by their SMILES. Activity calls are given as the source filed them.

Experiment [1] in a line: small molecules captured by biotinylated probe aFSTL3 – biochemical, small-molecule microarray, fluorescence 635/667, stem cell growth factor project, primary screen (AID 1064).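 Further: measures binding of the biotinylated anti-FSTL3 antibody to printed compounds.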 The note with it: higher = more signal.
A short description of experiment [2]: binders from COS7 lysate, DM2A8 probe, primary screen, torsin A project, cell lysate, small-molecule microarray, fluorescence 635/667 (AID 1065). The note with it: higher = more signal, COS7 lysate expressing mutant human TOR1A.
A short description of experiment [3]: small molecules captured by biotinylated probe aFGF2 – biochemical, small-molecule microarray, fluorescence 635/667, stem cell growth factor project, primary screen (AID 1067).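 Further: measures binding of biotinylated aFGF2 protein to printed compounds on slides; z-score merges feature fluorescence and signal-to-noise across triplicate slides.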 The note with it: higher = more signal.
Experiment [4] can be described thus: small molecules captured by biotinylated probe aFGF10 – biochemical, small-molecule microarray, fluorescence 635/667, stem cell growth factor project, primary screen (AID 1071).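 Further: score merges 667 nm spot intensity and signal to noise from triplicate slides.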 The note with it: higher = more signal.
Experiment [5] concerns the target Neurogenic locus notch homolog protein 2 (Homo sapiens) (UniProt Q04721). The experiment in a line: small molecules binding Notch2 protein – biochemical, small-molecule microarray, 635 nm fluorescence, stem cell growth factors, primary screen (AID 1073). The note with it: higher = more signal.
Experiment [6] deals with Pro-neuregulin-1, membrane-bound isoform (Homo sapiens) (UniProt Q02297). Nature of the experiment: small molecules binding neuregulin-1 protein – biochemical, small-molecule microarray, fluorescence 635/667, psychiatric disease protein project, primary screen (AID 1075).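 Further: score combines 667 nm spot fluorescence with signal to noise.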 The note with it: NRG1 binding, 635 nm fluorescence, higher = more signal.
Sequence of Pro-neuregulin-1, membrane-bound isoform (Homo sapiens) (Q02297 whole entry, looked up, the tested form may be a part, canonical isoform): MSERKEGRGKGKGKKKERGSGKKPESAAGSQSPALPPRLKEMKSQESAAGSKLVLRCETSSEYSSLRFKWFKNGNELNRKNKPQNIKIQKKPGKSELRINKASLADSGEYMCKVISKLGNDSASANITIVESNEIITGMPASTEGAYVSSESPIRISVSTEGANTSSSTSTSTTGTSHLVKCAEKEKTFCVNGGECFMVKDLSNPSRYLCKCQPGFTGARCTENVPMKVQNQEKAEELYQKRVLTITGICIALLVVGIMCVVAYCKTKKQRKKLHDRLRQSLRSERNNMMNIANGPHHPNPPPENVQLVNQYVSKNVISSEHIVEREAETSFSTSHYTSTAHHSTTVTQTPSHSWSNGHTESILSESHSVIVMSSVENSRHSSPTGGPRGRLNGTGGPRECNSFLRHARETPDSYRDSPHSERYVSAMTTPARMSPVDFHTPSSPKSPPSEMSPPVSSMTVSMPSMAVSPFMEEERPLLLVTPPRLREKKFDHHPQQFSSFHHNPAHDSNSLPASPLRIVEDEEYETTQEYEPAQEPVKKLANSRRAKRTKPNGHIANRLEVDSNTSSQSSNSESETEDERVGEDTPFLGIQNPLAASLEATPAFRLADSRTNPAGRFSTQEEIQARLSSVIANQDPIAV
For experiment [7], the system named is Neuregulin-1 EGF-like domain. The experiment in a line: small molecules binding NRG1 EGF domain – biochemical, small-molecule microarray, 635 nm fluorescence, primary screen (AID 1081).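 Further: binding of the protein to compounds printed on small-molecule microarray slides.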 The note with it: higher = more signal.
Experiment [8] is described as follows: FRG1 expression reporter modulators in myotubes – cell-based, C2C12 myotubes, firefly/Renilla luciferase, luminescence, FRG1 inhibition for FSHD, primary screen (AID 1084). The note with it: FRG1 promoter luciferase, higher = more signal, called active from +8 up or from −8 down.
Experiment [9] is described as follows: small molecules captured by biotinylated probe aFST – biochemical, small-molecule microarray, fluorescence 635/667, stem cell growth factor project, primary screen (AID 1086).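 Further: score merges 667 nm fluorescence with signal-to-noise of each printed compound spot.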 The note with it: higher = more signal.
A short description of experiment [10]: binders of probe aHhip on microarray, primary screen, stem cell growth factor project, biochemical, small-molecule microarray, fluorescence 635/667 (AID 1087).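 Further: score merges spot fluorescence at 667nm with spot signal to noise ratio.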 The note with it: higher = more signal.
The subject of experiment [11] is PRMT1 (protein arginine N-methyltransferase 1). The experiment in a line: small molecules binding arginine methyltransferase PRMT1 – biochemical, small-molecule microarray, 635 nm fluorescence, primary screen (AID 1088).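 Further: binding of Prmt1 protein to compounds spotted on small-molecule microarray slides.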 The note with it: higher = more signal.
Experiment [12] in a line: growth effects on S. cerevisiae YJM789 – YJM789 clinical isolate, OD600, 24 h, basal, primary screen (AID 1089).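 Further: growth of clinical yeast isolate S. cerevisiae YJM 789 seeded 1000 cells per well; test concentration not given here.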 The note with it: higher = more signal, called active from +8 up or from −8 down.
The nature of experiment [13]: S. pombe growth modifiers, basal conditions – strain 972, OD600, 24 h, no modulator, primary screen (AID 1090).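 Further: basal condition with compound alone and no growth modifier present; test concentration not given here.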 The note with it: S. pombe 972 growth, higher = more signal, called active from +8 up or from −8 down.
Experiment [14] in a line: budding yeast growth modifiers under rapamycin – strain BY4716, OD600, 96 h, primary screen (AID 1091). Further: test concentration not given here. The note with it: S. cerevisiae BY4716 + rapamycin, higher = more signal, called active from +8 up or from −8 down.
In experiment [15] the target is Torsin-1A-interacting protein 2 (Homo sapiens) (UniProt Q8NFQ8). The experiment in a line: small molecules binding lysate-expressed LULL1 – cell lysate, human LULL1 lysate, 635/667 nm fluorescence, primary screen (AID 1092).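 Further: probe is lysate of COS7 cells overexpressing human LULL1; score merges per-feature 667 nm fluorescence with signal-to-noise.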 The note with it: small-molecule microarray, hLULL1 lysate binding, 635 nm fluorescence; higher = more signal.
Sequence of Torsin-1A-interacting protein 2 (Homo sapiens) (Q8NFQ8 whole entry, looked up): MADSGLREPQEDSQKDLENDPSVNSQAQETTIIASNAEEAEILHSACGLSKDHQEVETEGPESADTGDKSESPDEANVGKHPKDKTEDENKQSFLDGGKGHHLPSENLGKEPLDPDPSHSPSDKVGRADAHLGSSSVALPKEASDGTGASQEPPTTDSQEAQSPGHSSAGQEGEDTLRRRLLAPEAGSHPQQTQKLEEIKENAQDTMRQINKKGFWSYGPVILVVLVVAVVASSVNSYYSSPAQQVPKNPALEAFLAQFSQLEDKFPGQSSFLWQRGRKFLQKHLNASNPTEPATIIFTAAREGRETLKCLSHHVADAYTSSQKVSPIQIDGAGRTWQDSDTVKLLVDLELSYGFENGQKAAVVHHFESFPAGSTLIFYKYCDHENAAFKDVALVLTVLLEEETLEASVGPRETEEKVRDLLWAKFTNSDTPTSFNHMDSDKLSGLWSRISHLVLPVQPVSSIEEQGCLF
The nature of experiment [16]: optical density change of DRC41 E. coli – strain DRC41, OD650, 24 h, E. coli filamentation project, primary screen (AID 1093).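 Further: MC1000 strain lacking acrAB efflux and sulA so SOS filamentation is blocked; test concentration not given here.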 The note with it: E. coli DRC41 growth, higher = more signal, called active from +8 up or from −8 down.
Experiment [17] is described as follows: probe aLefty2 binding to arrayed compounds – biochemical, biotinylated probe, 635/667 nm fluorescence, primary screen (AID 1094).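 Further: score merges spot fluorescence near 667 nm with spot signal-to-noise ratio.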 The note with it: small-molecule microarray, higher = more signal.
For experiment [18], the system named is Noggin (protein binding on small-molecule microarray). The experiment in a line: small molecules binding Noggin protein – biochemical, 635/667 nm fluorescence, primary screen (AID 1095).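 Further: score merges 667 nm feature fluorescence with signal to noise over triplicate slides.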 The note with it: 635 nm fluorescence, higher = more signal.
Experiment [19] has as its target Neurogenic locus notch homolog protein 3 (Homo sapiens) (UniProt Q9UM47). The experiment in a line: small molecules binding NOTCH3 protein – biochemical, 635/667 nm fluorescence, primary screen (AID 1096). The note with it: small-molecule microarray, 635 nm fluorescence, higher = more signal.
Experiment [20] is described as follows: probe aEGFR binding to arrayed compounds – biochemical, biotinylated probe, 635/667 nm fluorescence, primary screen (AID 1097).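 Further: probe is a biotinylated anti-EGFR antibody binding compounds printed on slides; score combines fluorescence near 667 nm and signal to noise of each spot.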 The note with it: small-molecule microarray, higher = more signal.

Sequence of Neurogenic locus notch homolog protein 3 (Homo sapiens) (Q9UM47 whole entry, looked up): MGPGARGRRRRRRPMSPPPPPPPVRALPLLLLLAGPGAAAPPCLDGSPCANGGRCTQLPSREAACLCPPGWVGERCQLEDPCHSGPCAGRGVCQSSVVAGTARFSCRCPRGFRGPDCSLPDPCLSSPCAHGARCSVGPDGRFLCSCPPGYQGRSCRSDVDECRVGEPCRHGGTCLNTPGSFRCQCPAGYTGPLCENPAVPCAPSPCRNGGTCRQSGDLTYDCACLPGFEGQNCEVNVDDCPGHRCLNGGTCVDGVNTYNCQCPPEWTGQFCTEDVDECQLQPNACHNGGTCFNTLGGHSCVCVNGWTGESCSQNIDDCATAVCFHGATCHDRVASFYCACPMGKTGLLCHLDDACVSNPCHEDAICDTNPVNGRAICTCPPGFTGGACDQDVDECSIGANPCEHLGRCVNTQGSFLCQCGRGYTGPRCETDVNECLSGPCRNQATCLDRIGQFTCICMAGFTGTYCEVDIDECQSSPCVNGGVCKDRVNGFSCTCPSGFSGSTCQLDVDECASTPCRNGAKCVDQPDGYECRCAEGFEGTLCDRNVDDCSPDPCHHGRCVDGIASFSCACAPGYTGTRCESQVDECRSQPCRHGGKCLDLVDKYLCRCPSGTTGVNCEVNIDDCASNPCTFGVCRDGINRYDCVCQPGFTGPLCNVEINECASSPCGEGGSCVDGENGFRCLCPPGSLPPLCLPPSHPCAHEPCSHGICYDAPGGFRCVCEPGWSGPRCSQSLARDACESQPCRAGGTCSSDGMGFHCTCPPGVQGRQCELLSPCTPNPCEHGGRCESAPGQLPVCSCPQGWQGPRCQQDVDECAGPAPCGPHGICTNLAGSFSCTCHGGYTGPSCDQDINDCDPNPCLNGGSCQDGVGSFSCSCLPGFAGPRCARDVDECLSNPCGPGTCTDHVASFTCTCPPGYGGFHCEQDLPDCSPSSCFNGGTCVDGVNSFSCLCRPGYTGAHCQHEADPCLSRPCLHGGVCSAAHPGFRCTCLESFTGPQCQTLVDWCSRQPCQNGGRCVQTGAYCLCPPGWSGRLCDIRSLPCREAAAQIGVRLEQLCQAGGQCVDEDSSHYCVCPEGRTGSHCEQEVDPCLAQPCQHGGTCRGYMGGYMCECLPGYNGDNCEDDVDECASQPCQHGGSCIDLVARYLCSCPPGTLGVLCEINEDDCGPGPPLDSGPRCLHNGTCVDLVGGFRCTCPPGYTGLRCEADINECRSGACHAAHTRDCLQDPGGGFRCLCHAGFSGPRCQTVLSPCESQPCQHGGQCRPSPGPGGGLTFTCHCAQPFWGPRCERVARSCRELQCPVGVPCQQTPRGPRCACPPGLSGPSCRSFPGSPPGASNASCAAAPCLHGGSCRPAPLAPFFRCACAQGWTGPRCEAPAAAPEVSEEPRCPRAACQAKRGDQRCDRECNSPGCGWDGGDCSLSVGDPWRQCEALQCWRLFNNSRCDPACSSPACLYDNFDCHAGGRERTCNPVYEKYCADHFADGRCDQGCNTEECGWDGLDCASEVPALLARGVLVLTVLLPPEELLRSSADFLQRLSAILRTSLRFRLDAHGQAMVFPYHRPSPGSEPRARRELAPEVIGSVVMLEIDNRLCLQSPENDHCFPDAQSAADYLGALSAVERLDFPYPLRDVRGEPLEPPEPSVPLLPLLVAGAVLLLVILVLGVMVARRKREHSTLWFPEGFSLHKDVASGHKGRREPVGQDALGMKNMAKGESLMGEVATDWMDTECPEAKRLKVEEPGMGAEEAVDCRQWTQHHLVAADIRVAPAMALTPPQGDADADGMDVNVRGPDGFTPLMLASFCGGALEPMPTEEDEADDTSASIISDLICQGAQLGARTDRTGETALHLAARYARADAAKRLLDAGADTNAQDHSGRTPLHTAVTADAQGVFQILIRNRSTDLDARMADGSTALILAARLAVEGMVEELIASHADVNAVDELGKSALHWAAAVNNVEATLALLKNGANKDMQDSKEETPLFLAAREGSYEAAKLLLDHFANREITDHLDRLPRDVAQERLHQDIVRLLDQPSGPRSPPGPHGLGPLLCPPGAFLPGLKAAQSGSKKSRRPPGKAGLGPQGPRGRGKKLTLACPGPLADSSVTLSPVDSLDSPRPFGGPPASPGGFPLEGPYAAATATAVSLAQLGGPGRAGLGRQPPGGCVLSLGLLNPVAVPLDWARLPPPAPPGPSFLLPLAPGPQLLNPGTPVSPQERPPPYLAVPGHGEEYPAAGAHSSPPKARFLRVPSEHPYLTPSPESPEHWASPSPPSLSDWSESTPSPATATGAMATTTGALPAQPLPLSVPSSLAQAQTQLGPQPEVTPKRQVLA

Regarding `O=C1c2ccccc2[C@@]2(Cc3ccccc3N(CC(F)(F)F)C2=O)[C@H](c2ccc(CO)cc2)N1Cc1ccccc1C(F)(F)F`, the composite z-score in experiment [1] was 0.886; in [2], -0.752; in experiment [3], -0.131; in experiment [4], -0.597; in [5], -1.34; in experiment [6], -0.61. For the same molecule, the composite z-score was -1.2 in [7]; -0.596 in experiment [9]; -0.191 in experiment [10]; 0.52 in experiment [11]; 0.394 in experiment [15]; -0.0412 in experiment [17]. The values for the composite z-score in [18], in experiment [19] and in experiment [20] were -1.51, -1.18 and -0.26, respectively. For the same molecule, the z-score in [8] is -0.435 (inactive); in experiment [12] it was -0.84 (inactive); in experiment [13], -1.25 (inactive); in experiment [14], -1.12 (inactive); in experiment [16], 0.886 (inactive).
Regarding `O=C1c2ccccc2C(=O)c2cc([C@H]3Oc4ccccc4S(=O)(=O)N4CCC[C@@H]34)ccc21`, the composite z-score in [1] was 0.238; in experiment [2], -0.845; in experiment [3] it was -0.128; in experiment [4], -0.639; in [5], -1.09; in experiment [6] it was -0.926. The composite z-score was -1.64 in [7]; -0.167 in experiment [9]; -0.353 in experiment [10]; -1.02 in [11]; -0.629 in experiment [15]; -0.276 in experiment [17]. For the same molecule, the composite z-score in experiment [18] was -0.566; in experiment [19], -0.259; in experiment [20] it was -0.196. Besides, the z-score in experiment [8] was -0.933 (inactive); in experiment [12], -1.31 (inactive); in [13] it was -1.33 (inactive); in [14], -0.462 (inactive); in experiment [16], 2.81 (inactive).
In the case of `CCOC(=O)C[C@H]1[C@H](OC(=O)c2ccc(-c3ccccc3)cc2)[C@@H](NC(=O)C2CCCCC2)c2cc(OCCCO)ccc2N1C(=O)c1ccc2ccccc2n1`, the composite z-score was 0.0371 in experiment [1]; 0.3 in [2]; -0.0788 in experiment [3]; 0.361 in experiment [4]; 0.689 in experiment [5]; 0.738 in experiment [6]. In addition, the composite z-score in experiment [7] was 0.741; in [9], 0.483; in experiment [10], -0.226; in experiment [11], 1.12; in experiment [15], 1.72; in [17], 0.0366. In addition, the composite z-score was 0.0692 in experiment [18], 1.1 in experiment [19] and -0.0631 in [20]. Further, the z-score in experiment [8] is -0.429 (inactive); in [12], -0.778 (inactive); in experiment [13], -1.55 (inactive); in experiment [14] it was -0.327 (inactive); in experiment [16], 2.33 (inactive).
For `C=CCNC(=O)[C@@H]1[C@H]2C(=O)O[C@H](c3ccccc3)[C@H](c3ccccc3)N2[C@H](c2ccc(O)cc2)[C@@]12C(=O)Nc1ccccc12`, the composite z-score in [1] is -0.156; in experiment [2], 0.654; in experiment [3], -0.0521; in experiment [4] it was 0.0546; in [5], -0.554; in [6], 1.31. The composite z-score in [7] was 0.574; in experiment [9], -0.0542; in experiment [10], -0.251; in experiment [11] it was 1.45; in experiment [15], 2.8; in [17], -0.189. For the same molecule, the composite z-score in experiment [18] was 0.855; in [19], 0.31; in experiment [20] it was -0.129. Moreover, the z-score in [8] is 0.674 (inactive); in experiment [12], 0.455 (inactive); in experiment [13] it was -1.32 (inactive); in experiment [14], 1.89 (inactive); in [16] it was 2.14 (inactive).
Take `C=C[C@H](OC)[C@@H](OC(=O)Nc1ccc(OC)cc1)c1ccc(OC)c(O)c1`: the composite z-score in [1] is 1.46; in [2], -0.68; in experiment [3], -0.209; in experiment [4], -1.29; in experiment [5], -2.83; in [6] it was 0.272. In addition, the composite z-score in experiment [7] is 0.843; in [9], -1.11; in [10] it was -0.487; in experiment [11], -1.07; in experiment [15], -0.0649; in experiment [17], -0.21. The results for the composite z-score in [18], in experiment [19] and in experiment [20] were -1.8, -0.805 and -0.373, respectively. The z-score was 1.51 (inactive) in experiment [8]; 0.698 (inactive) in experiment [12]; -0.133 (inactive) in experiment [13]; 0.551 (inactive) in experiment [14]; 2.09 (inactive) in experiment [16].
On to `C=CCNC(=O)[C@@H]1[C@H]2C(=O)O[C@H](c3ccccc3)[C@H](c3ccccc3)N2[C@H](c2ccc(O)cc2)[C@@]12C(=O)Nc1ccc(C#Cc3ccc(OC)cc3)cc12`, for which the composite z-score in [1] was -0.112; in experiment [2], 0.712; in [3] it was 0.0356; in experiment [4] it was 0.69; in [5] it was 1.46; in [6], 0.489. Besides, the composite z-score in [7] is 1.16; in experiment [9] it was 0.496; in [10], -0.0672; in experiment [11], 1.54; in experiment [15], 1.96; in [17], 0.0005. Also, the composite z-score in experiment [18] was 0.436; in experiment [19] it was 1.14; in [20] it was -0.0019. The z-score in [8] was 0.606 (inactive); in experiment [12], -0.147 (inactive); in [13] it was -1.67 (inactive); in experiment [14], 2.97 (inactive); in experiment [16] it was 2.8 (inactive).
For `COCCCNC(=O)[C@@]1(C)c2ccccc2C(=O)N(Cc2cc(F)cc(C(F)(F)F)c2)[C@H]1c1ccc(CO)cc1`, the composite z-score is 1.57 in experiment [1]; -0.12 in [2]; -0.145 in experiment [3]; -0.103 in [4]; -1.19 in experiment [5]; 0.595 in experiment [6]. The composite z-score was 1.45 in experiment [7]; -0.738 in experiment [9]; -0.196 in experiment [10]; 0.851 in experiment [11]; 2.32 in [15]; 0.584 in [17]. The composite z-score in [18] was -1.44; in experiment [19] it was -1.22; in experiment [20] it was -0.293. The z-score in experiment [8] was -1.65 (inactive); in experiment [12] it was 1.65 (inactive); in [13], -0.351 (inactive); in experiment [14] it was 0.459 (inactive); in experiment [16], 0.985 (inactive).
Turning to `C=CCC(OC(C)=O)[C@@H]1[C@@H](N(Cc2ccc(-c3cccc(C(F)(F)F)c3)o2)C(=O)c2ccc(-c3ccccc3)cc2)c2cc(OCCCO)ccc2N1C(=O)Cc1ccc(OC)cc1` (stereo not given in full), the composite z-score was 0.365 in [1]; -0.338 in experiment [2]; -0.1 in [3]; -0.394 in experiment [4]; -0.654 in [5]; -0.61 in experiment [6]. For the same molecule, the composite z-score in experiment [7] was -0.663; in [9] it was 0.258; in experiment [10] it was -0.0324; in experiment [11], -0.305; in [15] it was -0.0364; in experiment [17], 0.0236. Further, the composite z-score was -0.475 in experiment [18], -1.16 in [19] and -0.191 in experiment [20]. Further, the z-score is -0.981 (inactive) in [8]; -0.933 (inactive) in experiment [12]; -1.88 (inactive) in experiment [13]; -0.82 (inactive) in [14]; 1.84 (inactive) in experiment [16].
Consider `COCCOC(=O)N1C(=O)[C@@]2(c3cc(C#CC4(O)CCCCCC4)ccc31)[C@H](C(=O)NC[C@H](O)c1ccccc1)[C@H]1C(=O)O[C@H](c3ccccc3)[C@H](c3ccccc3)N1[C@@H]2c1ccccc1OCCO`, for which the composite z-score in experiment [1] is -0.0213; in [2], 0.621; in [3], -0.0628; in experiment [4], 0.695; in experiment [5], 1.03; in [6], 1.29. The composite z-score worked out at 1.23 in experiment [7]; 0.627 in experiment [9]; 0.0044 in experiment [10]; 1.55 in experiment [11]; 2.69 in experiment [15]; 0.101 in [17]. Also, the composite z-score in experiment [18] was 1.3; in experiment [19], 1.04; in experiment [20], 0.0343. Moreover, the z-score was 0.153 (inactive) in experiment [8]; 2.64 (inactive) in [12]; 0.623 (inactive) in experiment [13]; 6.84 (inactive) in experiment [14]; 1.97 (inactive) in experiment [16].

(Values after PubChem BioAssay.)
